KB-V1 cytotox – qHTS assay for MDR1-selective chemotherapeutics: Primary screen using the drug-selected MDR subline cells KB-V1; KB-V1 MDR cells viability, CellTiter-Glo, 72 h; Potency, µM (titrated, usually from 46.1 µM), usual class: cytotoxic; hit rate 3.4% among 400,000; AID 1347076, 2019; further: potency means the concentration at half of the fitted maximal effect; nearly all actives have a fitted effect of over 60% in size
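Potencies derive from concentration-effect curves fitted to normalized luminescence (CellTiter-Glo) of KB-V1 cells treated for 72 h at 37 degrees C in phenol-red-free DMEM containing 10% FBS.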
KB-3-1 cytotox – qHTS assay for MDR1-selective chemotherapeutics: Primary screen using the parental adenocarcinoma cell KB-3-1 | KB-3-1 viability, CellTiter-Glo ATP luminescence, 72 h | Potency, µM (doses to about 46.1 µM), actives largely listed as cytotoxic | hit rate 1.4% among 400,000 | AID 1347075, 2019; further: potency means the concentration at half of the fitted maximal effect; nearly all actives have a fitted effect of over 60% in size
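Cells are dispensed, compounds pinned in, plates held at 37 °C for 72 h, then CellTiter-Glo is added and luminescence read after 10 minutes. Cell line: parental KB-3-1 in phenol-red-free DMEM, 10% FBS.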
IL1B secr inh – qHTS for Inhibitors of Inflammasome Signaling: IL-1-beta AlphaLISA Primary Screen. THP-1 LPS/ATP IL-1B secretion, AlphaLISA, 16 h; active compounds read low. activity change, % at 57.5 µM. hit rate 4.7% among 360,000. AID 743279, 2014; in the data active means activity change below about -50%; inconclusive means mostly about -30% to -49%
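THP-1 cells pretreated 1 hr with compounds (up to 57.5 uM final), then stimulated with LPS (250 ng/mL final) plus ATP (1.25 mM final); secreted IL-1B measured by AlphaLISA after 16 hr, decreased signal indicating inhibition.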
HT1080NT lethal – qHTS for induction of synthetic lethality in tumor cells producing 2HG: qHTS for the HT-1080-NT fibrosarcoma cell line | hit rate 1.6% among 360,000 | AID 686970, 2013 | HT-1080-NT fibrosarcoma viability, CellTiter-Glo ATP luminescence, 48 h | Potency, µM (highest dose often 46.1 µM), for the others: top-dose activity, negative = less viability, usual class: cytotoxic;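 further: NT is the 2HG producing partner of a matched IDH1 knockdown line; potency means the concentration at half of the fitted maximal effect; 0% = DMSO-treated cells and -100% = media-only wells without cells; nearly all actives have a fitted effect of over 55% in size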
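Viability of the 2HG-overproducing fibrosarcoma line after 48 hours of compound exposure at 37 degrees C was determined by luminescence with CellTiter-Glo, and concentration-effect curves were then fitted and categorized.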
HT1080 IDH1KD tx – qHTS for induction of synthetic lethality in tumor cells producing 2HG: qHTS for the HT-1080-IDH1KD cell line | Potency, µM (top dose mostly 46.1 µM), for the others: at the highest dose activity, negative = toxicity, usual class: cytotoxic | AID 686971, 2013 | hit rate 2% among 360,000 | HT-1080 IDH1 knockdown viability, ATP luminescence, 48 h;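 further: potency means the concentration at half of the fitted maximal effect; 0% = DMSO wells and -100% = cell-free medium wells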
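Viability of IDH1-knockdown HT-1080 fibrosarcoma cells was assessed by CellTiter-Glo after 48 h at 37 °C with titrated compound; concentration-effect curves were classified by fit quality and response size.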
An asterisk follows results filed as active. Rows were chosen to be rich in hits. Some 8.8% of all compounds tested hit in one or more screens of this group. Unless noted, the call rests on the fitted dose curve; in most records, active means well fitted curve in the direction sought with a large enough effect; inconclusive means small, poorly fitted or top-dose-only effect, or another doubt; inactive means no such curve, though single readings can be large; an effect the other way counts as inactive or inconclusive. Unless noted, on the % scale 0 is the no-effect control and ±100 the full control effect.

Results for O=C1C(c2ccncc2)N(CCC2=CCCCC2)C(=O)CN1C1CCCCC1 (stereo not given) ?
KB-V1 cytotox: 11µM*; KB-3-1 cytotox: inactive; IL1B secr inh: 0; HT1080NT lethal: 3%; HT1080 IDH1KD tx: -9%

How did CN(Cc1ccccc1)C(=O)[C@@H]1CCCN1C(=O)[C@@H]1CCCN1C(=O)OC(C)(C)C do in these assays?
KB-V1 cytotox: inactive; KB-3-1 cytotox: inactive; IL1B secr inh: 0; HT1080NT lethal: 14%; HT1080 IDH1KD tx: 7%

How did COc1cccc(/C=C/C(=O)OCC(=O)NCC2CCCO2)c1OC (stereo not given) do in these assays?
KB-V1 cytotox: inactive; KB-3-1 cytotox: inactive; IL1B secr inh: 17; HT1080NT lethal: 23%; HT1080 IDH1KD tx: 10%

How did COc1ccc(CC(=O)Nc2ccc3nc(Nc4ccc(OC)cc4)cc(C)c3c2)cc1 do in these assays?
KB-V1 cytotox: inactive; KB-3-1 cytotox: inconclusive

Results for Cc1ccccc1S(=O)(=O)Cc1ccc(C(=O)N2CC(C)CC(C)C2)o1 (stereo not given) ?
KB-V1 cytotox: inactive; KB-3-1 cytotox: inactive; IL1B secr inh: -4; HT1080NT lethal: 13%; HT1080 IDH1KD tx: 4%

Results for O=C(CSc1ncnc2nc[nH]c12)N1CCN(c2ccc(Cl)cc2)CC1 ?
KB-V1 cytotox: inconclusive; KB-3-1 cytotox: 18µM*; IL1B secr inh: -2; HT1080NT lethal: inconclusive; HT1080 IDH1KD tx: -26%

How did CC1=C(C(=O)Nc2ccccc2)C(c2ccc(O)cc2)n2nc(-c3ccc(Cl)cc3)nc2N1 (stereo not given) do in these assays?
KB-V1 cytotox: inactive; KB-3-1 cytotox: inactive

How did Cc1ccc(S(=O)(=O)C(NC(=O)c2ccccc2)=C(Cl)Cl)cc1 do in these assays?
KB-V1 cytotox: inconclusive; KB-3-1 cytotox: inconclusive; IL1B secr inh: -117*; HT1080NT lethal: inconclusive; HT1080 IDH1KD tx: inconclusive

Results for N/C(=N\c1nc2c(c(=O)[nH]1)CCC2)Nc1cccc(Cl)c1 ?
KB-V1 cytotox: inconclusive; KB-3-1 cytotox: inconclusive; IL1B secr inh: -22; HT1080NT lethal: inconclusive; HT1080 IDH1KD tx: inconclusive

Results for COC(C[C@H](O)[C@@H](C)[C@H](O)COCc1ccccc1)OC ?
KB-V1 cytotox: inactive; KB-3-1 cytotox: inactive; IL1B secr inh: 20; HT1080NT lethal: -3%; HT1080 IDH1KD tx: -7%

What do the screens show for `CCCn1c(N)c(C(=O)CSc2nnc(C3CC3)n2Cc2ccccc2)c(=O)n(C)c1=O`?
KB-V1 cytotox: inactive; KB-3-1 cytotox: inactive; IL1B secr inh: 0; HT1080NT lethal: -10%; HT1080 IDH1KD tx: -1%

How did O=C1NN(c2ccc(F)cc2)C(=O)/C1=C/c1cccs1 do in these assays?
KB-V1 cytotox: inactive; KB-3-1 cytotox: inactive; IL1B secr inh: -51*; HT1080NT lethal: -2%; HT1080 IDH1KD tx: -9%

How did CC(=O)Nc1cc(NC(C)=O)cc(C(=O)N2CCCC3CCCCC32)c1 (stereo not given) do in these assays?
KB-V1 cytotox: inactive; KB-3-1 cytotox: inactive; IL1B secr inh: 7; HT1080NT lethal: 8%; HT1080 IDH1KD tx: 8%

What do the screens show for `O=C1Nc2ccccc2C1(O)c1ccccc1` (stereo not given)?
KB-V1 cytotox: inactive; KB-3-1 cytotox: inactive; IL1B secr inh: -6; HT1080NT lethal: -8%; HT1080 IDH1KD tx: 2%

What do the screens show for `Cc1nc(-c2ccc(C(=O)Nc3ccccc3F)cc2)cs1`?
KB-V1 cytotox: 12µM*; KB-3-1 cytotox: inconclusive; IL1B secr inh: -14; HT1080NT lethal: 12µM*; HT1080 IDH1KD tx: 21µM*

What do the screens show for `Nc1nc(NCc2ccccc2)nc(NCc2ccccc2)c1[N+](=O)[O-]`?
KB-V1 cytotox: 16µM*; KB-3-1 cytotox: inactive; IL1B secr inh: -4; HT1080NT lethal: 10%; HT1080 IDH1KD tx: 6%

How did Cc1ccc(C(=O)c2coc3c2C(=O)C(=O)c2ccccc2-3)cc1 do in these assays?
KB-V1 cytotox: inconclusive; KB-3-1 cytotox: inactive; IL1B secr inh: 0; HT1080NT lethal: inconclusive; HT1080 IDH1KD tx: inconclusive
